Screens deposited in PubChem BioAssay by National Center for Advancing Translational Sciences (NCATS).
Hits are enriched below; roughly 1.3% of the tested compounds scored in any of these assays.
EPAC2 ag: qHTS for Agonist of cAMP-regulated guanine nucleotide exchange factor 4 (EPAC2): primary screen. Rap guanine nucleotide exchange factor 4 (Homo sapiens), Q8WZA2. EPAC2 activation, biochemical qHTS; response scale: 100% = 6.5 mM cAMP response. Potency, µM (highest dose often 154 µM), for inactives: at the highest dose activation, hits mostly activators. actives 0.079% (n = 360,000). AID 720711, 2013; also: nearly all actives have a fitted effect of over 50% in size
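Readout is BODIPY fluorescence (480 nm excitation, 540 nm emission), which falls as labeled GDP is exchanged off Rap1B. EPAC2 at 100 nM acted on 250 nM RAP1B-BODIPY-GDP with 50 uM GDP present.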
EPAC1 antag: qHTS for Antagonist of cAMP-regulated guanine nucleotide exchange factor 3 (EPAC1): primary screen; Rap guanine nucleotide exchange factor 3 (Homo sapiens), O95398; EPAC1 GEF assay, Rap1b-BODIPY-GDP exchange fluorescence; Potency, µM (doses to about 115 µM), without a hit: at the highest dose activity change, negative = inhibition, actives largely listed as inhibitors; actives 0.14% (n = 360,000); AID 720709, 2013;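 also: plate controls were vehicle for no effect and positive control for full effect; nearly all actives have a fitted effect of over 50% in size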
Target sequence (O95398 whole entry, looked up): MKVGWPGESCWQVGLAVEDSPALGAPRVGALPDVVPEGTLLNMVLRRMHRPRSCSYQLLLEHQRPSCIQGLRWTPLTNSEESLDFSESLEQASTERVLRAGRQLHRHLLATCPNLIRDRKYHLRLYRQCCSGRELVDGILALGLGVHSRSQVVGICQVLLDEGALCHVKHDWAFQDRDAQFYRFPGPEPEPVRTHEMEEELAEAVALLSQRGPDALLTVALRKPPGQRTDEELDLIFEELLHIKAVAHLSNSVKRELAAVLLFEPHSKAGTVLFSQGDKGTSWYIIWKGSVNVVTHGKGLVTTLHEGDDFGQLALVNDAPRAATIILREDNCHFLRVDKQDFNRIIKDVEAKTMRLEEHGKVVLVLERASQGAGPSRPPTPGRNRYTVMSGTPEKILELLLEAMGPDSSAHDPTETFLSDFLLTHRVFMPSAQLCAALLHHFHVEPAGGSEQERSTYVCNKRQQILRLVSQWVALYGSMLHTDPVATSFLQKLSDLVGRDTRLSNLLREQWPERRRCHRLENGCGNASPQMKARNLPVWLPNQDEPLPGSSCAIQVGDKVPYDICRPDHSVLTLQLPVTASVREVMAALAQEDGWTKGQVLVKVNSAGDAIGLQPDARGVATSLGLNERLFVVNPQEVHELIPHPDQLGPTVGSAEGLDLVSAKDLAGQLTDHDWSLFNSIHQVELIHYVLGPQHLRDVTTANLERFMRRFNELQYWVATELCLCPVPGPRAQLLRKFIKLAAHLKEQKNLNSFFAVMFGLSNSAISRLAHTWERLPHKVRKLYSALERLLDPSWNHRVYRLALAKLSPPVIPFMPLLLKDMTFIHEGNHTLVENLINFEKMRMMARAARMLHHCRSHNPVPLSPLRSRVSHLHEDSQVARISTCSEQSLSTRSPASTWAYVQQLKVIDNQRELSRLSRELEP
EPAC2 antag: qHTS for Antagonist of cAMP-regulated guanine nucleotide exchange factor 2 (EPAC2): primary screen; EPAC2 GEF exchange of Rap1B-BODIPY-GDP, fluorescence; Potency, µM (highest dose often 114 µM), inactives show at the top dose activity, negative = inhibition, usual class: inhibitors; actives 0.18% (n = 360,000); AID 720708, 2013; also: % is scaled to controls: 0 for no effect and ±100 for the full control effect; nearly all actives have a fitted effect of over 45% in size
EPAC1 ag: qHTS for Agonist of cAMP-regulated guanine nucleotide exchange factor 3 (EPAC1): primary screen | Rap guanine nucleotide exchange factor 3 (Homo sapiens), O95398 | EPAC1 agonist qHTS, biochemical assay; response scale: 100% = response to 6.5 mM cAMP | Potency, µM (series often up to 154 µM), for inactives: at the top dose activation, hits mostly activators | actives 0.073% (n = 360,000) | AID 720707, 2013; also: nearly all actives have a fitted effect of over 60% in size
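EPAC1 100 nM, Rap1B–BODIPY-GDP 250 nM, unlabeled GDP 50 uM; compound titration; 5 min RT; kinetic read ex480/em540 at 5-min intervals ×30 min; data normalized to 6.5 mM cAMP agonist control.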
RGS4 inh: Inhibitors of Regulator of G Protein Signaling (RGS) 4: qHTS | Potency, µM (series often up to 114 µM), for inactives: at the highest dose activity change, negative = inhibition, most hits filed as inhibitors | AID 504845, 2011 | Transcreener GDP fluorescence polarization, RGS4-accelerated GTP hydrolysis | actives 0.039% (n = 390,000) | Regulator of G-protein signaling 4 (Homo sapiens), P49798; also: % is scaled to controls: 0 for no effect and ±100 for the full control effect; nearly all actives have a fitted effect of over 75% in size
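MLSMR compounds (23 nl, pin-transferred) preincubated 10 min at room temperature with a 500nM (2x) first reagent, then RGS4 at 900nM (2x) plus Transcreener GDP mix added; fluorescence polarization (620/688 nm) read before and after 90 min at 30 °C.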
BRCA1 expr up: qHTS Assay to Identify Small Molecule Activators of BRCA1 Expression; MCF7-BRCA1-FFLuc reporter, luminescence, 48 h; response scale: scaled: vehicle 0%, 10 µM genistein 100%; Potency, µM (series often up to 46.1 µM), without a hit: top-dose activation, actives largely listed as activators; actives 1.1% (n = 380,000); AID 624202, 2012; also: nearly all actives have a fitted effect of over 80% in size
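MCF7 cells carrying a BRCA1-firefly luciferase reporter (2000 cells/well, phenol-red free MEM) were attached for 2 h at 37 °C, then given compounds for 48 h. Luminescence was read 15 min after luciferase reagent; activity normalized to genistein (10 microM) and DMSO.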
* marks the source's active call; other numbers are inactive results; i = inactive; ? = inconclusive; · = not tested or not shown; ! = repeats disagree; [ ] = another dose, or the depositor's remark. Calls follow the shape of the dose curve; as a rule, active = well fitted curve in the direction sought with a large enough effect; inconclusive = small, poorly fitted or top-dose-only effect, or another doubt; inactive = no such curve, though single readings can be large; an effect the other way counts as inactive or inconclusive. Potency is read from the fitted curve at half-maximal effect.

SMILES	EPAC2 ag	EPAC1 antag	EPAC2 antag	EPAC1 ag	RGS4 inh	BRCA1 expr up
COc1ccc(C(C)=O)cc1CC(C(=O)c1ccc(Br)cc1)N(C)C (stereo not drawn)	6%	4%	15%	3%	-12%	-2%
O=C1NC(=O)C(Sc2ccccc2[N+](=O)[O-])C(=O)N1	3%	26%	11%	4%	?	-4%
Nc1ccc2c(c1)oc1ccccc12	-4%	14%	5%	2%	7%	7.1µM*
Cc1nc2ccccc2c(=O)n1-c1c(Cl)cccc1Cl	1%	17%	?	-6%	·	-35%
O=c1oc2ccccc2c(O)c1C(c1ccc([N+](=O)[O-])cc1)c1c(O)c2ccccc2oc1=O	-14%	50µM*	50µM*	-15%	-31%	9%
CC(=O)NS(=O)(=O)c1ccc(NC(=O)c2cccn(Cc3ccc(Cl)cc3)c2=O)cc1	·	·	·	·	-31%	8%
Oc1cccc(/C=N/NP(=S)(c2ccccc2)c2ccccc2)c1	30%	-14%	-13%	27%	4%	-4%
Cc1nc2c(=O)n(C)c(=O)nc-2n(C)n1	?	100µM*	?	-1%	?	-97%
C[n+]1c2cc(N)ccc2cc2ccc(N)cc21	100µM*	i	i	50µM*	-7%	-72%
CCc1ccc(NC(=O)c2cccn(Cc3cccc([N+](=O)[O-])c3)c2=O)cc1	·	·	·	·	8%	-2%
O=C(Cn1nc(Cc2cccnc2)c2ccccc2c1=O)N1CCC2(CC1)OCCO2	0%	11%	0%	10%	19%	-12%
COC(=O)C1=C(c2cccc(OC)c2OC)C[C@@H]2CC[C@H]1N2C(=O)NCc1ccc(C(F)(F)F)cc1	-2%	-24%	-9%	-11%	-2%	-9%
CC(C)CNC(=O)c1c(N)n(Cc2ccc3c(c2)OCO3)c2nc3ccccc3nc12	-13%	0%	-5%	0%	-21%	-49%
O=C(c1cc2ccccn2n1)N1CCC2(CC1)OCCO2	-4%	2%	3%	-5%	7%	4%
O=C(Oc1ccc2ccccc2c1Cl)N1CCCC1	7%	-2%	-8%	4%	9%	4.5µM*
CCN(CC)c1ccc(N=Cc2c(O)n(-c3cc(OC)ccc3OC)c(=O)[nH]c2=O)cc1	79µM*	-8%	32%	?	-37%	-8%
O=[N+]([O-])/C=C/c1ccc2c(c1)OCO2	·	·	·	·	1.5µM*	·
Oc1c(Br)c(Br)c(Br)c(Br)c1Br	-6%	71µM*	20µM*	-14%	-9%	-10%
O=c1c2ccccc2[nH]c(=S)n1-c1ccc2c(c1)OCCO2	9%	-5%	2%	-11%	4%	10µM*
COc1ccc2c(c[n+](C)c3c4cc5c(cc4ccc23)OCO5)c1OC	·	·	·	·	6.7µM*	·
COc1cccc(OCC(=O)N2CCN(C)CC2)c1	13%	-1%	2%	7%	13%	38%
C[C@H]1COC2=C1C(=O)C(=O)c1c2ccc2c1CCCC2(C)C	1%	45µM*	7%	-43%	?	-62%
CCOC(=O)c1c(NS(=O)(=O)c2ccccc2)n(CCCOC)c2nc3ccccc3nc12	23%	7.9µM*	?	7%	-3%	-29%
CC[C@H](C)/C=C(C)/C=C/C1=CC2=C(Cl)C(=O)[C@@](C)(OC(C)=O)C(=O)C2=CO1	8%	35µM*	3.5µM*	7%	?	-12%
